Results on 37 compounds are retold here after ChEMBL document CHEMBL3433997, “St. Jude Leishmania screening dataset” (2016).

Common to all, as to assay type: functional
In assay [1] the target is Solute carrier family 2, facilitated glucose transporter member 1 (Homo sapiens) (UniProt P11166). The assay is described as follows: ST_JUDE_LEISH: Cytotoxicity at 2uM final concentration against transgenic Leishmania Mexicana promastigotes LmGLUT1 that are glucose transport deficient and complemented with the human glucose transporter GLUT1. Activity is measured by DNA content using SYBR green in vitro.

In assay [2] the target is Hexose transporter 1 (Plasmodium falciparum) (UniProt O97467). The experiment in a line: ST_JUDE_LEISH: Cytotoxicity at 2uM final concentration against transgenic Leishmania Mexicana promastigotes LmPfHT that are glucose transport deficient and complemented with the Plasmodium falciparum hexose transporter. Activity is measured by DNA content using SYBR green in vitro.

For assay [3], the target named is Glucose transporter (Leishmania mexicana) (UniProt O61059). The assay is described as follows: ST_JUDE_LEISH: Cytotoxicity at 2uM final concentration against transgenic Leishmania Mexicana promastigotes LmGT2 that are glucose transport deficient and complemented with the L. Mexicana glucose transporter 2. Activity is measured by DNA content using SYBR green in vitro.

Structures are written as SMILES.

Chain of Solute carrier family 2, facilitated glucose transporter member 1 (Homo sapiens) (P11166 whole entry): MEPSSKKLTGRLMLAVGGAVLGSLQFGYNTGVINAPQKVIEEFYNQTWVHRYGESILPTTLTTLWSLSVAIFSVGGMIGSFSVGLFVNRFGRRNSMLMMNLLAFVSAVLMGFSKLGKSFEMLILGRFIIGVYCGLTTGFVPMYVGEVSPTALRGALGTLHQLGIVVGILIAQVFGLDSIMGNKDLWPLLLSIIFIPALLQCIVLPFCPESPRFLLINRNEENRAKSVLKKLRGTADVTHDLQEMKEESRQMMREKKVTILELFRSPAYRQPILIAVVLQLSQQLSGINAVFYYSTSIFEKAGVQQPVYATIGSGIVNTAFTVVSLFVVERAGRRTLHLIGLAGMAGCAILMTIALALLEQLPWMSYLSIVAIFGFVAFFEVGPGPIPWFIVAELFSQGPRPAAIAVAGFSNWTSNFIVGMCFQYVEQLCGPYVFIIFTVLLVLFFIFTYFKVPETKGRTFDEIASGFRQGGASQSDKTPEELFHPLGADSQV

Usually inhibition stands for the drop in the measured response relative to a control, in per cent. Take `CSCCC(C(=O)O)N1C(=O)c2ccccc2C1=O` (stereo unspecified): the inhibition in assay [1] turned out to be 0.66%; in assay [2], 1.03%; in assay [3] it was 0.77%.

For `CCc1ccc(CN2CCC(CNC(=O)c3cc(-c4ccccc4Cl)cs3)C2)cc1` (stereo unspecified), the inhibition in assay [1] was 7.86%; in assay [2] it was 8.8%; in assay [3] it was 10.8%.

For `C[C@H](NC(=O)c1c(CN2CCC(N3CCCCC3=O)CC2)c(-c2cccs2)nc2ccccc12)C1CCCCC1`, the inhibition in assay [1] stood at 4.3%; in assay [2], 0.29%; in assay [3], 0.41%.

Regarding `COC(=O)c1c(NC(=O)c2cccc(C(F)(F)F)c2)sc2c1CCN(Cc1ccccc1)C2`, the inhibition was 1.14% in assay [1], 5% in assay [2] and -1.31% in assay [3].

Consider `Cc1cc(=NN=Cc2ccc(Cl)cc2)c2ccccc2[nH]1`, for which the inhibition was determined as 4.28% in assay [1], 6.86% in assay [2] and 3.97% in assay [3].

For the compound `O=c1cc(NCCCNC2CCOc3c(Cl)cc(Cl)cc32)[nH]c2ccccc12` (stereo unspecified), the inhibition in assay [1] was found to be 1.09%; in assay [2] it was 2.42%; in assay [3], 1.28%.

With `CNCCCNCc1ccc(-c2ccc(F)c(Cl)c2)o1`, the inhibition in assay [1] was 0.54%; in assay [2], 1.28%; in assay [3], 0.56%.

`Cn1nc(-c2ccc(NC(=O)Nc3cc(C(F)(F)F)ccc3F)cc2)c2cnc(NCCCCN3CCCC3)nc21`: the inhibition in assay [1] turned out to be 3.73%; in assay [2], 4.39%; in assay [3], 4.25%.

For `Cc1cccc2nc(-c3ccc(-c4cccc(NC(=O)CCc5c[nH]cn5)c4)cc3)[nH]c12`, the inhibition worked out at 0.1% in assay [1], 1.46% in assay [2] and 2.35% in assay [3].

`N/C(=N\c1cccc(Cc2ccccc2)n1)NCc1ccccc1`: the inhibition is 2.04% in assay [1], -1.19% in assay [2] and 3.21% in assay [3].

For the compound `Cc1cc(N2CCCN(CC3CCCCC3)CC2)nc(Nc2ccc(Br)cc2)n1`, the inhibition was 1.81% in assay [1], 6.86% in assay [2] and -2.12% in assay [3].

Regarding `Cc1cccc2sc(N(CCCn3ccnc3)C(=O)C=Cc3cccs3)nc12`, the inhibition turned out to be 12.6% in assay [1], 12.7% in assay [2] and 6.56% in assay [3].

Take `CS(=O)(=O)c1ccccc1CNC(=O)c1cccc(-c2ccc(-c3nc4cc(C(F)(F)F)ccc4[nH]3)cc2)c1`: the inhibition in assay [1] was determined as 2.38%; in assay [2], 1.77%; in assay [3], 0.15%.

Regarding `CNCCNCc1ccc(-c2ccc(-c3nc4cc(C(F)(F)F)ccc4[nH]3)s2)cc1`, the inhibition in assay [1] turned out to be 2.21%; in assay [2], 0.84%; in assay [3], 0.73%.

For the compound `CCc1c(CCNCCCCCCNCCc2ccc([N+](=O)[O-])cc2)ccc(O)c1O`, the inhibition was -1.33% in assay [1], -0.9% in assay [2] and 0.31% in assay [3].

Consider `CCC(C)(C)C1CCc2[nH]c3ccccc3c(=O)c2C1` (stereo unspecified), for which the inhibition stood at 9.6% in assay [1], 26.9% in assay [2] and 6.59% in assay [3].

As to `Cc1c(Cc2ccccc2Br)cnc2nc(N)nc(N)c12`, the values for the inhibition in assay [1], in assay [2] and in assay [3] were 9.6%, 30.2% and 14.2%, respectively.

In the case of `Cc1cc(C)cc(CC(=O)N2CCC(n3c(C)nc4ccc(C)cc43)CC2)c1`, the inhibition stood at 2.35% in assay [1], 1.45% in assay [2] and 1.51% in assay [3].

On to `COc1ccc(C(C(=O)NC2CCN(C[C@H](O)c3ccnc4ccc(OC)cc34)CC2)N2CCN(Cc3ccccc3)CC2)cc1` (stereo partly specified), for which the inhibition in assay [1] is 0.34%; in assay [2], 0.74%; in assay [3], -0.21%.

As to `COc1ccc(C2CCN(CCN3CCC(NC(=O)c4cccc(-c5ccncc5)c4)CC3)CC2)c(OC)c1`, the inhibition in assay [1] came out at 1.32%; in assay [2] it was 0.37%; in assay [3], 0.47%.

`O=C(O)c1ccc(-c2cnc3ccc(NC4CCC(O)CC4)nn23)cc1` (stereo unspecified): the inhibition was 0.42% in assay [1], 0.39% in assay [2] and -0.34% in assay [3].

Consider `Cc1ccc(-c2cc(C(=O)Nc3ccc(S(=O)(=O)N4CC(C)OC(C)C4)cc3)[nH]n2)c(O)c1` (stereo unspecified), for which the values for the inhibition in assay [1], in assay [2] and in assay [3] were 3.32%, 2.68% and 3.48%, respectively.

For `Cc1noc(-c2cccs2)c1C(=O)NC(C)c1cccc2ccccc12` (stereo unspecified), the inhibition in assay [1] was -0.34%; in assay [2], 0.45%; in assay [3], 0.18%.

Regarding `CC(=O)Nc1ccc(C#Cc2ccc(-c3c(C)[nH]c(C)c(Cl)c3=O)cc2)cc1`, the figures for the inhibition in assay [1], in assay [2] and in assay [3] were 1.3%, 0.64% and 1.24%, respectively.

Turning to `CCOc1ccc(C2CCN(CCCCNC(=O)c3ccc(NC(=O)c4ccc(Cl)cc4)cc3)CC2)c(Cl)c1`, the inhibition was 1.99% in assay [1], 4.55% in assay [2] and 1.92% in assay [3].

With `COc1ccc(CNc2nc(NCc3ccc(C(F)(F)F)cc3)c3cc(OC)c(OC)cc3n2)cc1OC`, the inhibition came out at 20.1% in assay [1], 19.9% in assay [2] and 14.3% in assay [3].

As to `CCOC(=O)C(C(=O)OCC)c1nc(C)ns1`, the values for the inhibition in assay [1], in assay [2] and in assay [3] were -1.35%, 0.58% and 0.53%, respectively.

`COc1ccc(CNCc2ccsc2)cc1-c1ccc(S(=O)(=O)NCCN2CCCC2)s1`: the inhibition in assay [1] is 8.12%; in assay [2], 8.67%; in assay [3], 5.77%.

`OC(CNc1ccnc(Nc2ccccc2)n1)c1cccc(C(F)(F)F)c1` (stereo unspecified): the inhibition in assay [1] is 4.65%; in assay [2], 4.22%; in assay [3], 0.68%.

Regarding `CCCOc1ccc(CCCON2C(N)=NC(N)=NC2(C)C)cc1`, the inhibition in assay [1] came to 7.95%; in assay [2], 13%; in assay [3], 6.99%.

`COc1cccc(CNC(=O)[C@H]2CNCCN2C(=O)CCCc2ccccc2)c1`: the results for the inhibition in assay [1], in assay [2] and in assay [3] were 3.03%, -0.14% and 5.01%, respectively.

For `CC(C)COc1ccc(Cl)cc1Cc1nc(-c2nc3ccc(CN4CCCCC4)cc3[nH]2)co1`, the values for the inhibition in assay [1], in assay [2] and in assay [3] were 4.83%, 3.69% and 2.91%, respectively.

For `O=C(Nc1cccc(-c2nc3ccccc3[nH]2)c1)c1cccc(NC(=O)c2ccco2)c1`, the inhibition turned out to be 2.33% in assay [1], 2.09% in assay [2] and 0.63% in assay [3].

With `COCCNC(=O)c1ccc(OC2CCN(Cc3ccc(F)c(F)c3)CC2)c(Cl)c1`, the values for the inhibition in assay [1], in assay [2] and in assay [3] were 0.95%, 1.83% and -2.21%, respectively.

With `S=C(NCCCCCN1CCC(c2c[nH]c3ccccc23)CC1)Nc1cc(Cl)cc(Cl)c1`, the inhibition is 0.38% in assay [1], -0.55% in assay [2] and 0.49% in assay [3].

As to `O=C(Nc1cccc(C(F)(F)F)c1)c1cccc(S(=O)(=O)NCC2CCCN2CC2CCCCC2)c1` (stereo unspecified), the figures for the inhibition in assay [1], in assay [2] and in assay [3] were 5.37%, 3.21% and 4.26%, respectively.

Regarding `O=C(NCCc1ccc(Cl)c(Cl)c1)[C@@H]1CCCN1C(=O)c1ccc(O)c(-c2cccc(C(F)(F)F)c2)c1`, the figures for the inhibition in assay [1], in assay [2] and in assay [3] were 1.34%, -0.04% and -2.44%, respectively.
